According to PubChem BioAssay (Tox21):
A number with no mark means an inactive call. Calls of active or inactive are those of the source. The call rests on the fitted dose curve; in most records, active means well fitted curve in the direction sought with a large enough effect in the repeat runs; inconclusive means weak or mixed curves; inactive means flat fitted curve, though single readings scatter.

Assay: qHTS assay to test for compound auto fluorescence at 460 nm (blue) in HEK293 cell free culture (AID 720681)
Conditions: cell-free medium, autofluorescence 405/460 nm (blue); series mostly up to 91.3 µM
Procedure, shortened: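 Compounds were added to cell-free DMEM with 10% FBS and fluorescence read directly. The blue channel used 405 nm excitation and 460 nm emission, with triamterene as the reference fluorophore.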
On the % scale 0 is the no-effect control and ±100 the full control effect.

| SMILES | outcome |
| --- | --- |
| CCC1(c2ccccc2)C(=O)N(COC)C(=O)N(COC)C1=O | inactive |
| CCCCCCCCSC(=O)Oc1cc(Cl)nnc1-c1ccccc1 | inactive |
| CCOP(=S)(OCC)Oc1ccc(Cl)cc1Cl | inactive |
| O=[N+]([O-])CCO | inactive |
| C[C@H](N)C(=O)c1ccccc1 | inactive |
| CCc1cc(OC)c(C[C@H](C)N)cc1OC | inactive |
| COC(=O)c1ccc(CBr)cc1 | inactive |
| CCN[C@@H](C)Cc1cccc(C(F)(F)F)c1 | inactive |

Assay: qHTS assay to test for compound auto fluorescence at 535 nm (green) in HEK293 cell free culture (AID 720682)
Conditions: cell-free medium, green autofluorescence 485/535 nm, active compounds read high; series mostly up to 91.3 µM
Procedure, shortened: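 Cell-free medium (DMEM, 10% FBS) receives compound or DMSO by pintool. Plate read directly at Ex 485/Em 535 nm. Signal converted to fluorescein equivalency.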

| SMILES | outcome | activity change |
| --- | --- | --- |
| CCN(CCO)CCO | inactive |  |
| C=CCc1cc(OC)c2c(c1)OCO2 | inactive |  |
| CC(C)(C1CCC(O)CC1)C1CCC(O)CC1 (stereo not drawn) | inactive |  |
| COc1cccc(C=O)c1 | inactive |  |
| C=CC1(C)OC(=O)N(c2cc(Cl)cc(Cl)c2)C1=O (stereo not drawn) | inactive |  |
| COC(=O)[C@@H](N)CCCN/C(N)=N/[N+](=O)[O-] | inactive |  |
| CC(C)(O)C(Cl)(Cl)Cl | inactive |  |
| Cc1cc(OC(=O)N(C)C)nn1C(=O)N(C)C | inactive |  |
| NCC1(CC(=O)O)CCCCC1 |  | 0.0242% [at 18.6 µM] |
| COc1ccccc1OC | inactive |  |
| [P]#[In] | inactive |  |
| O=C(Cl)/C=C/C(=O)Cl | inactive |  |
| CCOC(=O)NC(C)(C)Cc1ccc(Cl)cc1 | inactive |  |
| O=c1[nH]oc2c1CCNC2 | inactive |  |
| O=C(Cl)C(Cl)(Cl)Cl | inactive |  |
| CN(CCO)CCO | inactive |  |
| COC(=O)c1ccccc1CS(=O)(=O)NC(=O)Nc1nc(OC)cc(OC)n1 | inactive |  |
| CCOC1Oc2ccc(OS(C)(=O)=O)cc2C1(C)C (stereo not drawn) | inactive |  |
| C[N+]1(C)CCCCC1 | inactive |  |
| COc1cc(CCN)cc(OC)c1OC | inactive |  |
